Laboratory results as given in PubChem BioAssay (EPA / NIEHS).
Results filed as inconclusive are left out. Activity calls are given as the source filed them. The calls were made as follows: active = hit-call score of the fitted dose curve at least 0.9, where 1 is the maximum; inconclusive = response in the unintended direction; inactive = score below 0.9.

Tests used:
[1] = TOX21_p53_BLA_p2_viability: Viability Assessment in the Tox21 HCT-116 p53 Agonism Beta-lactamase Assay, Phase 2 (AID 2283591);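 also: compound exposure lasted 16 h at 37 °C; actives lower the ATP signal meaning cytotoxicity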
Summary of the method: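 HCT116 p53-bla cells, 4000/well, dosed after 5 h plating (217-fold dilution of DMSO stocks) and incubated 16 h at 37C. Viability taken as cellular ATP by CellTiter-Glo luminescence after 30 min RT; signal loss marks cytotoxicity.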

[2] = target: Cellular tumor antigen p53 (Homo sapiens) (UniProt P04637); experiment: TOX21_p53_BLA_p3_ratio: Tox21 HCT-116 p53 Agonism Beta-lactamase Assay, Ratio, Phase 3 (AID 2283596)
Summary of the method: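 HCT116 p53-bla cells (4000/well) given compound in DMSO (217-fold dilution) after 5 h, incubated 16 h at 37C. CCF4-AM substrate 2 h at room temperature; 460/530 nm emission ratio, gain fitted against DMSO.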

[3] = TOX21_p53_BLA_p4_viability: Viability Assessment in the Tox21 HCT-116 p53 Agonism Beta-lactamase Assay, Phase 4 (AID 2283597);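 also: hits lower the luminescence signal meaning cytotoxicity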
Summary of the method: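 Cells plated, 5 h pre-incubation; DMSO compounds pinned (217-fold dilution); 16 h, 37C/5% CO2; CCF4-AM 2 h RT; CellTiter-Glo 30 min RT; luminescence read.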

[4] = TOX21_p53_BLA_p5_viability: Viability Assessment in the Tox21 HCT-116 p53 Agonism Beta-lactamase Assay, Phase 5 (AID 2283600)
Summary of the method: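 4000 cells/well; 5 h pre-incubation; DMSO compounds pin-transferred, 217-fold dilution; 16 h, 37C/5% CO2; CCF4-AM 2 h RT; CellTiter-Glo 30 min RT; luminescence.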

[5] = target: Cellular tumor antigen p53 (Homo sapiens) (UniProt P04637); experiment: TOX21_p53_BLA_p4_ratio: Tox21 HCT-116 p53 Agonism Beta-lactamase Assay, Ratio, Phase 4 (AID 2283601)
Summary of the method: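 HCT-116 p53 beta-lactamase reporter cells (4000/well) preincubated 5 h, then compound (217-fold dilution of DMSO stock) for 16 h at 37C. CCF4-AM substrate added 2 h at room temperature; 460/530 nm emission ratio fitted upward versus DMSO.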

[6] = target: Cellular tumor antigen p53 (Homo sapiens) (UniProt P04637); experiment: TOX21_p53_BLA_p5_ratio: Tox21 HCT-116 p53 Agonism Beta-lactamase Assay, Ratio, Phase 5 (AID 2283599)
Summary of the method: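 HCT-116 p53-bla cells (4000/well) plated 5 h, dosed with compound (217-fold DMSO dilution) for 16 h at 37 C; CCF4-AM substrate 2 h at room temperature. Activity is the 460/530 nm emission ratio (405 nm excitation), fitted in gain-of-signal direction versus DMSO.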

Measured: outcome

Cellular tumor antigen p53 (Homo sapiens), sequence (P04637 whole entry, looked up): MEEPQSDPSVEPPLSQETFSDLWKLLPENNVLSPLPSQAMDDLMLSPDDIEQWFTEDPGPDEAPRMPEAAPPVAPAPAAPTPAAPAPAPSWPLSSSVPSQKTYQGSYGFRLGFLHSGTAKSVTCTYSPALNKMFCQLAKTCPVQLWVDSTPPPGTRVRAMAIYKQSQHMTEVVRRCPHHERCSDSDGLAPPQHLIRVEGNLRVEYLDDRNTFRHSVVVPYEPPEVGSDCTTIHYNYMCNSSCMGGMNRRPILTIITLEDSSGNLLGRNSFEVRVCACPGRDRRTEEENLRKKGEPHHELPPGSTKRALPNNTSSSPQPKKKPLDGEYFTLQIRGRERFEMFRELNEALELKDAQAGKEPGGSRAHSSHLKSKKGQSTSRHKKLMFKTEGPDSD

O=C1OC(=O)c2ccccc21
not listed: [6]
inactive: all other assays above

COc1c(O)cc2c(c1O)[C@@H]1O[C@H](CO)[C@@H](O)[C@H](O)[C@H]1OC2=O
inactive: [1] | [2] | [6] | [5]

C1CCCC1
not listed: [3]
inactive: all other assays above

COCCOCCOCCOCCO
inactive: [1] | [2] | [6] | [5]

C=CC[N+]1([C@H]2C[C@H]3[C@@H]4CC[C@H]5C[C@H](OC(C)=O)[C@@H](N6CCCCC6)C[C@]5(C)[C@H]4CC[C@]3(C)[C@H]2OC(=O)CC)CCCCC1
not listed: [6]
inactive: all other assays above

O=CNNC=O
inactive: [1] | [2] | [6] | [5]

N#Cc1ccc(C(=O)O)cc1
not listed: [2]
inactive: all other assays above

Cc1cccc(Nc2ccncc2S(=O)(=O)NC(=O)NC(C)C)c1
not listed: [2]
inactive: all other assays above

COc1ccc2c(c1)c(CC(=O)OCC(=O)O)c(C)n2C(=O)c1ccc(Cl)cc1
inactive: [1] | [3]

CC(=O)[C@@]1(O)CC[C@H]2[C@@H]3C[C@H](C)C4=CC(=O)CC[C@]4(C)[C@H]3CC[C@@]21C
inactive: [1] | [3] | [6]

CC(C)=CC(=O)C=C(C)C
inactive: [1] | [3] | [6] | [4]

CC(C)CC=O
inactive: [1] | [3] | [6]

c1ccc(CC2=NCCN2)cc1
inactive: [1] | [3] | [6]

CC(=C(CCO)SSCC1CCCO1)N(C=O)Cc1cnc(C)nc1N (centres undefined)
inactive: [1] | [3] | [6]

CC[N+](C)(C)c1cccc(O)c1
inactive: [1] | [2] | [6] | [5]

C[C@H](O)CN(C)C
inactive: [1] | [2] | [6] | [5]

CC(=O)Nc1c(I)cc(I)c(C(=O)O)c1I
inactive: [1] | [2] | [6] | [5]

Clc1ccccc1-c1nc(-c2ccncc2)no1
inactive: [1] | [3] | [6] | [4]

CCC(Cc1c(I)cc(I)c(O)c1I)C(=O)O (centres undefined)
inactive: [1] | [3] | [6]

Cc1ccccc1C(N)=O
inactive: [1] | [2] | [4] | [5]

O=C1c2c(O)cccc2C([C@@H]2O[C@H](CO)[C@@H](O)[C@H](O)[C@H]2O)c2cc(CO)cc(O)c21 (some centres undefined)
not listed: [2]
inactive: all other assays above

CC(C)CCCO
inactive: [1] | [2] | [5]

CC(=O)Nc1ccc(C)c(Cl)c1
inactive: [1] | [3] | [6] | [4]

CCC(C(=O)OCCOCCN(CC)CC)c1ccccc1 (centres undefined)
inactive: [1] | [2] | [6] | [5]

CCC1=C(C)CN(C(=O)NCCc2ccc(S(=O)(=O)NC(=O)NC3CCC(C)CC3)cc2)C1=O (centres undefined)
inactive: [1] | [3] | [6]

CC(C(=O)O)c1ccc(/C=C2\CCCCC2=O)cc1 (centres undefined)
inactive: [1] | [2] | [4] | [5]

O=C(Cn1ccnc1[N+](=O)[O-])NCc1ccccc1
inactive: [1] | [2] | [4] | [5]

Nc1ncnc(Nc2ccccc2)n1
inactive: [1] | [2] | [5]

O=[N+]([O-])c1ccc2[nH]ncc2c1
not listed: [2]
inactive: all other assays above

CC(NN)c1ccccc1 (centres undefined)
inactive: [1] | [2] | [4] | [5]

N[C@@H](C(=O)N[C@@H]1C(=O)N2C(C(=O)O)=C(CSc3cn[nH]n3)CS[C@H]12)c1ccc(O)cc1
inactive: [1] | [3] | [6] | [4]

CC(=O)C1CCCCC1=O (centres undefined)
inactive: [1] | [2] | [4]
